What all share (experiment): NCI-60 one-dose screen, 48 h (100 = growth as untreated, 0 = no growth, -100 = all killed)
One experiment deals with DU-145 prostate. The following applies: 10 µM unless noted.
The next experiment has as its system K-562 leukemia. The following applies: 10 µM unless noted.
Another experiment has as its system MALME-3M melanoma. The conditions noted are these: 10 µM unless noted.
A further experiment deals with MDA-MB-231 breast. The conditions noted are these: 10 µM unless noted.
The test system of another experiment is RXF 393 renal. The conditions noted are these: 10 µM unless noted.
Another experiment has as its system SF-268 CNS. The following applies: 10 µM unless noted.
The subject of the next experiment is SF-295 CNS. The following applies: 10 µM unless noted.
The next experiment relates to SF-539 CNS. The following applies: 10 µM unless noted.
The subject of a further experiment is UACC-257 melanoma. The following applies: 10 µM unless noted.
Another experiment has as its system M14 melanoma. The conditions noted are these: 10 µM unless noted.
In the next experiment the test system is HCT-15 colon. The conditions noted are these: 10 µM unless noted.
For another experiment, the system named is HT29 colon. The conditions noted are these: 10 µM unless noted.
The subject of another experiment is SNB-75 CNS. The conditions noted are these: 10 µM unless noted.
For the next experiment, the system named is SNB-19 CNS. The conditions noted are these: 10 µM unless noted.
The next experiment deals with U251 CNS. The following applies: 10 µM unless noted.
A further experiment concerns PC-3 prostate. The conditions noted are these: 10 µM unless noted.
The next experiment deals with SK-MEL-5 melanoma. The conditions noted are these: 10 µM unless noted.
The subject of the next experiment is UACC-62 melanoma. The conditions noted are these: 10 µM unless noted.
In another experiment the test system is LOX IMVI melanoma. The following applies: 10 µM.
In the next experiment the test system is SK-MEL-28 melanoma. The conditions noted are these: 10 µM unless noted.

This is part of a sample that, as a whole, favours compounds with a hit. Of some 83,000 tested, about 20% had one in any assay.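 Plates (96-well) were seeded with cells, treated with compound at one concentration, and incubated for 48 hours before percent growth was determined.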 A number with no mark means an inactive call. Active and inactive are the calls of the source. How the source made its calls: active means growth percent below 10; inactive means the rest.

For the compound `CCOC(=O)C1=C(N)N(c2ccccc2)C2=C(C(=O)CC(C)(C)C2)C1c1ccccc1Cl` (stereo not given), the growth with DU-145 prostate was 88.2%; in the experiment with K-562 leukemia it was 41.5%; in the experiment with MALME-3M melanoma it was 89.3%; in the experiment on MDA-MB-231 breast, 84.8%; with RXF 393 renal, 78.2%; in the experiment with SF-268 CNS, 80%. For the same compound, the growth is 75% in the experiment with SF-295 CNS; 100% in the experiment with SF-539 CNS; 72.5% in the experiment with UACC-257 melanoma; 50.8% in the experiment on M14 melanoma; 49.1% with HCT-15 colon; 55% in the experiment on HT29 colon. Further, the growth in the experiment with SNB-75 CNS was 66.3%; with SNB-19 CNS, 70.5%; in the experiment on U251 CNS, 79.3%; in the experiment on PC-3 prostate it was 29.6%; with SK-MEL-5 melanoma, 60.5%; in the experiment on UACC-62 melanoma it was 44%. Also, the growth is 85.4% with LOX IMVI melanoma and 81.4% in the experiment with SK-MEL-28 melanoma.

As to `Brc1ccc(-c2n(Cc3ccc4ccccc4c3)c(-c3ccccc3)c(-c3ccccc3)[n+]2Cc2ccc3ccccc3c2)cc1`, the growth with DU-145 prostate is -100% (active); with K-562 leukemia it was 4.96% (active); in the experiment on MALME-3M melanoma it was -91% (active); with MDA-MB-231 breast, -89.5% (active); in the experiment with RXF 393 renal, -69.6% (active); with SF-268 CNS it was -72.1% (active). Also, the growth in the experiment on SF-295 CNS was -86.3% (active); with SF-539 CNS, -100% (active); in the experiment with UACC-257 melanoma it was -89.6% (active); in the experiment with M14 melanoma, -90.8% (active); in the experiment with HCT-15 colon it was -85.4% (active); with HT29 colon it was -98.9% (active). The growth in the experiment with SNB-75 CNS is -97.9% (active); in the experiment on SNB-19 CNS, -93.4% (active); in the experiment on U251 CNS it was -97.8% (active); in the experiment on PC-3 prostate, -29.3% (active); in the experiment with SK-MEL-5 melanoma, -98.6% (active); with UACC-62 melanoma, -88.8% (active). In addition, the growth is -92.6% (active) with LOX IMVI melanoma and -96.3% (active) in the experiment on SK-MEL-28 melanoma.

`Nc1nc(-c2ccccc2)c(N=Nc2ccc(Cl)cc2[N+](=O)[O-])s1`: the growth in the experiment on DU-145 prostate is 112%; in the experiment with K-562 leukemia it was 96.1%; in the experiment on MALME-3M melanoma, 109%; with MDA-MB-231 breast, 95.5%; with RXF 393 renal it was 106%; in the experiment on SF-268 CNS, 87.7%. Also, the growth is 101% with SF-295 CNS; 86.5% in the experiment on SF-539 CNS; 103% in the experiment with UACC-257 melanoma; 98.3% in the experiment on M14 melanoma; 94.4% in the experiment with HCT-15 colon; 100% in the experiment with HT29 colon. Besides, the growth with SNB-75 CNS was 80.1%; in the experiment with SNB-19 CNS, 89.2%; with U251 CNS, 92.4%; with PC-3 prostate, 87.1%; in the experiment on SK-MEL-5 melanoma it was 98.8%; in the experiment on UACC-62 melanoma it was 77.3%. Further, the growth is 88.2% in the experiment with LOX IMVI melanoma and 107% in the experiment with SK-MEL-28 melanoma.

Consider `N=C1N=C(SCc2nc3ccccc3[nH]2)NC(=O)/C1=C/c1ccc(Cl)cc1`, for which the growth is 110% in the experiment with DU-145 prostate; 110% in the experiment with K-562 leukemia; 96.4% in the experiment on MALME-3M melanoma; 92.8% in the experiment with MDA-MB-231 breast; 113% in the experiment with RXF 393 renal; 112% with SF-268 CNS. Further, the growth in the experiment on SF-295 CNS is 103%; in the experiment on SF-539 CNS, 102%; with UACC-257 melanoma, 106%; in the experiment on M14 melanoma, 108%; with HCT-15 colon it was 103%; in the experiment on HT29 colon, 108%. The growth in the experiment on SNB-75 CNS was 106%; in the experiment with SNB-19 CNS it was 105%; with U251 CNS, 105%; in the experiment with PC-3 prostate, 107%; with SK-MEL-5 melanoma, 98.3%; in the experiment on UACC-62 melanoma, 90.3%. In addition, the growth in the experiment on LOX IMVI melanoma was 91.3%; in the experiment with SK-MEL-28 melanoma it was 110%.

Regarding `CCOC(=O)/C=C/c1cccc2c1C(=O)NC(C)(c1cc3cc(Br)ccc3oc1=O)N2` (stereo not given), the growth in the experiment with DU-145 prostate was 49.6%; with K-562 leukemia, 24.1%; in the experiment on MALME-3M melanoma, 71%; in the experiment with MDA-MB-231 breast, 56%; in the experiment with RXF 393 renal, 35.6%; in the experiment with SF-268 CNS, 49.8%. For the same compound, the growth is 36.7% with SF-295 CNS; 73.9% in the experiment on SF-539 CNS; 64.6% in the experiment on UACC-257 melanoma; 42.4% in the experiment with M14 melanoma; 26.4% with HCT-15 colon; 43.5% in the experiment on HT29 colon. Also, the growth was 38.3% in the experiment with SNB-75 CNS; 48.7% with SNB-19 CNS; 47.1% with U251 CNS; 25.4% with PC-3 prostate; 48.2% in the experiment with SK-MEL-5 melanoma; 31.4% in the experiment on UACC-62 melanoma. The figures for the growth with LOX IMVI melanoma and in the experiment with SK-MEL-28 melanoma were 44.3% and 58.1%, respectively.

`N/C(=N\c1nc2ccccc2s1)NC(=O)Nc1c(Cl)cccc1Cl`: the growth in the experiment with DU-145 prostate was 55.1%; in the experiment with K-562 leukemia, 19.6%; with MALME-3M melanoma, 44%; in the experiment on MDA-MB-231 breast, 28.9%; in the experiment on RXF 393 renal it was 80.8%; with SF-268 CNS it was 42.2%. In addition, the growth was 28.2% in the experiment on SF-295 CNS; 30.8% in the experiment on SF-539 CNS; 75.4% in the experiment with UACC-257 melanoma; 21.8% in the experiment with M14 melanoma; 26.1% in the experiment on HCT-15 colon; 8.87% (active) in the experiment with HT29 colon. Further, the growth was 27.7% with SNB-75 CNS; 54.7% with SNB-19 CNS; 27.9% with U251 CNS; 63.2% with PC-3 prostate; 22.4% in the experiment with SK-MEL-5 melanoma; 23.6% in the experiment on UACC-62 melanoma. In addition, the values for the growth in the experiment on LOX IMVI melanoma and with SK-MEL-28 melanoma were 24.7% and 50.6%, respectively.

`O=c1oc2ccccc2cc1-c1csc(N2N=C(c3ccccc3)CC2c2ccc(N3CCOCC3)cc2)n1` (stereo not given): the growth in the experiment on DU-145 prostate is 113%; in the experiment on K-562 leukemia, 107%; in the experiment with MALME-3M melanoma, 116%; in the experiment with MDA-MB-231 breast it was 90.3%; in the experiment on RXF 393 renal it was 112%; in the experiment with SF-268 CNS, 127%. Besides, the growth with SF-295 CNS was 105%; in the experiment on SF-539 CNS, 100%; with UACC-257 melanoma, 119%; in the experiment on M14 melanoma, 103%; in the experiment on HCT-15 colon, 96.6%; in the experiment on HT29 colon, 117%. Moreover, the growth with SNB-75 CNS was 101%; in the experiment on SNB-19 CNS it was 116%; in the experiment on U251 CNS, 109%; with PC-3 prostate it was 102%; with SK-MEL-5 melanoma, 105%; in the experiment with UACC-62 melanoma, 92.2%. Moreover, the growth with LOX IMVI melanoma was 86.7%; in the experiment on SK-MEL-28 melanoma it was 109%.

For the compound `O=C(c1ccccc1)c1ccc2nc(-c3cccc(Cl)c3)[nH]c2c1`, the growth in the experiment on DU-145 prostate is 115%; in the experiment with K-562 leukemia it was 98.1%; in the experiment with MALME-3M melanoma, 111%; in the experiment on MDA-MB-231 breast it was 102%; with RXF 393 renal, 115%; in the experiment with SF-268 CNS, 106%. For the same compound, the growth with SF-295 CNS is 116%; with SF-539 CNS, 94.9%; in the experiment with UACC-257 melanoma, 100%; in the experiment on M14 melanoma, 108%; in the experiment on HCT-15 colon it was 108%; in the experiment on HT29 colon, 110%. Also, the growth is 99.2% in the experiment on SNB-75 CNS; 103% in the experiment on SNB-19 CNS; 96.5% in the experiment on U251 CNS; 99.6% in the experiment on PC-3 prostate; 99.5% with SK-MEL-5 melanoma; 98% with UACC-62 melanoma. Besides, the growth with LOX IMVI melanoma was 95.4%; in the experiment on SK-MEL-28 melanoma, 104%.

The record behind these values is PubChem BioAssay (NCI).
